Screening results as filed in PubChem BioAssay.
An excerpt weighted towards active compounds, which were near 3.3% of everything screened.
C2C12 statin = suppressors of statin myotoxicity in C2C12 myotubes, primary screen, cell-based, single point, plate reader; C2C12 myotubes + simvastatin, ATP luminescence, 48 h; scaled: DMSO 0, geranylgeraniol control 100; 330,000 tested, 0.78% active; rescue of ATP level, % at 7.49 µM;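 active means mean ATP rescue above about 67%, or every replicate alone reaching that limit, limit read from the data, passing the limit was not always enough; inconclusive means no clear call, values can overlap the other calls; inactive means mean under the limit and some replicate under it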;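 further: myotubes were challenged with 10 µM simvastatin during compound exposure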
MITF TRPM1 HTS = activators of MITF-driven TRPM1 promoter reporter, primary screen, cell-based, SK-MEL-5, luciferase, single point; SK-MEL-5 TRPM1-promoter luciferase, 24 h; % of positive control, neutral wells = 0; activation, % at 12.5 µM; 300,000 tested, 0.75% active;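 active means mean activation of at least 80% with every replicate also reaching 80%; inconclusive means mean reaches 80% but some replicate falls short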
GAA850 FXN act = FXN promoter activators, primary screen, cell-based, luciferase luminescence, HEK293 lucGAA850. 360,000 tested, 0.56% active. AID 540364, 2011. HEK293 lucGAA850 FXN promoter luciferase reporter, 24 h; percent of 10 µM SAHA response. activation, % at 6 µM;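 active means activation above the average of all compounds screened plus 3 SD, cutoff fixed separately per campaign, cut at about 7.5% in these data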
Wnt bcat act = Wnt/beta-catenin pathway activators, primary screen, cell-based, plate reader, single point | activation, % at 9.35 µM | 300,000 tested, 1.2% active | Wnt/beta-catenin reporter cell assay, activator; in the data active means activation above about 30%, passing the limit was not always enough; inconclusive means no clear call, values can overlap the other calls
esBAF inh = Bmi1 luciferase reporter increase in mESCs, primary screen, esBAF inhibitor project, mouse ES cells, Bmi1 luciferase knock-in, single point | 350,000 tested, 2% active | 24 h; 100% = twice the neutral-well signal | reporter increase, % at 12.5 µM; in the data active means activation above about 40%; inconclusive means no clear call, values can overlap the other calls;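 further: a rise in the Bmi1 reporter signal indicates esBAF inhibition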
Hits are given with their value; i = inactive; ? = inconclusive; nt = not tested or not shown; ! = not active in a repeat.

SMILES	C2C12 statin	MITF TRPM1 HTS	GAA850 FXN act	Wnt bcat act	esBAF inh
CN(C)C(=O)c1ccc(-c2cc(C(F)(F)F)nn2C)s1	nt	nt	i	33	nt
Cn1cccc1C(=O)C(=O)Nc1cccc(Cl)c1Cl	i	i	i	nt	63
Cc1ccc2nc(-c3cccc(N)c3)[nH]c2c1	nt	i	i	i	nt
COCCNC(=O)[C@@]1(Cc2ccccc2)C=C[C@@H](C)N1C(C)=O	121	i	i	i	i
Cc1nnc(SCc2ccc3c(c2)OCO3)s1	i	i	i	nt	51
COc1ccc(CN(C)C[C@H]2OCCCC[C@H](C)Oc3ccc(NC(=O)c4ccncc4)cc3C(=O)N([C@@H](C)CO)C[C@@H]2C)cc1	nt	nt	nt	nt	i
C[C@H]1CCCCO[C@@H](CN(C)Cc2ccccc2)[C@@H](C)CN([C@@H](C)CO)C(=O)c2cc(NC(=O)Nc3cccc4ccccc34)ccc2O1	nt	nt	nt	nt	i
CCNC(=O)N1C(=O)C2(OCCO2)c2ccccc21	i	nt	i	nt	i
O=C(Nc1nccs1)c1ccc(-c2ccc(F)cc2)o1	nt	142	i	37	nt
O=C(Cc1ccccc1)Nc1ccc(N2CCCC2)cc1	i	i	i	i	i
C/C(=N/NC(=O)Nc1ccccc1)c1ccc(C)cc1	i	i	i	i	i
Cc1ccccc1OCC(=O)Nc1sc2c(c1C#N)CCC2	i	i	i	i	47.3
CC(C)c1ccc(NC(=O)[C@@H]2CCC(=O)N2C2OC(=O)c3ccccc32)cc1 (stereo not given in full)	i	i	i	i	56
CC(C)OC(=O)c1cccc(NC(=O)c2ccccc2)c1	nt	82.9	i	?	nt
c1ccc2c(c1)ncn2CCCOc1ccc2c(c1)CCC2	i	nt	i	38	i
CC(=O)c1ccc(-c2ccc(C(=O)NCC(c3ccco3)N(C)C)o2)cc1 (stereo not given)	i	i	i	i	80
COc1ccc(NC(=O)c2ccc3nc(-c4ccccc4)c(-c4ccccc4)nc3c2)c(OC)c1	nt	i	i	i	nt
CCN1/C(=C\C=C(C(C)=O)C(C)=O)Sc2ccccc21	nt	i	i	i	nt
Cc1c(C(=O)NNC(=O)c2ccccc2O)oc2ccc(Br)cc12	i	i	i	i	i
Cc1ccc(N2CC(C(=O)Nc3ccc4c(c3)OCCO4)CC2=O)cc1C (stereo not given)	i	i	i	i	i
Cc1ccc(Nc2nnc(-c3ccccc3N)o2)cc1C	nt	nt	i	37	nt
CCOCC(=O)Nc1c(C(=O)Nc2ccc3c(c2)OCCO3)oc2ccccc12	nt	94.6	i	i	nt
COc1ccc(C(C[N+](=O)[O-])c2c(C)[nH]n(-c3ccccc3)c2=O)cc1 (stereo not given)	i	i	i	i	i
CCOC(=O)N1CCN(C(=O)c2cc(-n3cnnc3)ccc2Cl)CC1	94.9	i	i	i	i
CCC(C)[C@H]1COCCS(=O)(=O)N1Cc1ccc(Br)cc1 (stereo not given in full)	117.2	i	i	i	i
SMILES	C2C12 statin	MITF TRPM1 HTS	GAA850 FXN act	Wnt bcat act	esBAF inh
COc1ccc(OCC(=O)Nc2ccc3oc(-c4ccncc4)nc3c2)cc1	i	i	i	i	i
Cc1cc(C)c2c(CN3CCN(Cc4ccc5c(c4)OCO5)CC3)cc(=O)oc2c1	150	i	i	nt	i
COc1ccc(NC(=O)Nc2ccc3c(c2)[C@@H]2C[C@@H](CC(=O)NCc4ccc5c(c4)OCO5)O[C@H](CO)[C@@H]2O3)cc1	i	nt	nt	nt	i
CCOC(=O)C1CCN(S(=O)(=O)c2nc3nc(C)cc(C)n3n2)CC1	104	i	i	nt	i
COc1ccc(NC(=O)Nc2ccc3c(c2)C(=O)N([C@H](C)CO)C[C@@H](C)[C@@H](CN(C)S(=O)(=O)c2cn(C)cn2)O3)cc1	nt	nt	nt	nt	i
C[C@@H]1CN([C@@H](C)CO)C(=O)c2cccc(NC(=O)Nc3ccc4c(c3)OCO4)c2O[C@H]1CN(C)S(=O)(=O)c1cccs1	i	nt	nt	nt	i
Cn1cc(Br)c(C(=O)NNC(=O)Cc2ccc(Cl)cc2)n1	i	i	i	i	i
COc1cc(C(=O)Nc2ccc(NC(C)=O)cc2)ccc1OCc1ccccc1	nt	i	i	i	nt
O=C(Nc1ccc(CN2CCOCC2)cc1)c1ccc2ccccc2c1	i	i	i	i	60.7
Cc1cc(C)cc(C(=O)N2CCN(Cc3ccc4c(c3)OCO4)CC2)c1	i	nt	i	i	i
O=C1CSC(=Nc2ccccc2Cl)N1	nt	nt	i	i	nt
COC(=O)c1c(-c2ccc(S(C)(=O)=O)cc2)sc2ccc(OC)cc12	i	107	i	47	59
Cc1ccc2sc(-c3ccc(NC(=O)CCN4C(=O)c5ccccc5C4=O)cc3)nc2c1	nt	nt	nt	73.1	nt
O=C(Nc1sc2c(c1C(=O)O)CCC2)c1ccc(F)cc1	i	i	i	i	63
CC1CCc2c(sc(/N=C/c3ccco3)c2C(N)=O)C1 (stereo not given)	nt	nt	i	45	nt
COc1ccc(C(C#N)N2CCC(c3ccccc3)=N2)cc1OC (stereo not given)	nt	i	i	i	nt
CN1C(=O)c2cc(NC(=O)c3ccccc3F)ccc2OC[C@H]2O[C@@H](CC(=O)NCc3ccc4c(c3)OCO4)CC[C@H]21	i	nt	nt	nt	i
COc1ccccc1OCc1ccc(C(=O)Nc2ccccc2)cc1	i	i	i	i	78.6
Cc1ccccc1-c1nc2cc(Cl)ccc2c(=O)o1	nt	i	i	i	nt
COCC(=O)N(C)C[C@@H]1Oc2cc(C#CCN(C)C)ccc2S(=O)(=O)N([C@H](C)CO)C[C@H]1C	i	nt	nt	nt	i
COc1ccc(-c2cc3nc(CCl)[nH]c(=O)c3s2)cc1	i	i	i	i	i
C/C(=N\NC(=O)c1c(Cl)c(C)nn1C)c1ccc(NC(=O)C2CCC2)cc1	i	i	i	i	i
C[C@H]1CN([C@@H](C)CO)S(=O)(=O)c2ccc(C#Cc3ccccc3)cc2O[C@H]1CN(C)CC1CC1	i	nt	nt	nt	i
CCCC(=O)Nc1ccc2c(c1)OC[C@H](C)N(C(=O)CC)C[C@@H](C)[C@H](OC)CN(C)C2=O	i	nt	nt	nt	i
COCC(=O)Nc1c(C(=O)Nc2ccc3c(c2)OCCO3)oc2ccccc12	i	91.6	i	i	i
SMILES	C2C12 statin	MITF TRPM1 HTS	GAA850 FXN act	Wnt bcat act	esBAF inh
NC(=O)C(=O)N/N=C1\CCc2ccccc21	i	i	i	33	48
O=C(/C=C/c1ccco1)Oc1ccc(C(=S)N2CCOCC2)cc1	nt	i	i	84.0	nt
CN(C)C(=O)C[C@@H]1CC[C@@H]2[C@H](COC[C@H](O)CN2S(=O)(=O)c2ccccc2)O1	i	nt	nt	nt	i
Cc1ccc(NC(=O)N2C(=O)C3(OCCO3)c3ccccc32)cc1	i	i	i	nt	58
O=C1C(=C(O)c2ccccc2)C(=O)c2ccccc21	i	i	i	i	i
COC(=O)C1CCCCN1C(=O)c1ccc2oc(Cc3ccccc3)nc2c1 (stereo not given)	i	108	i	i	?
